# Assay results from PubChem BioAssay AID1986 (Sanford-Burnham Center for Chemical Genomics, 2009).
# The campaign covered roughly 290,000 compounds. About 890 (0.31%) were called active. Rule as the data show it: active = inhibition mostly above about 52% (no sharp cut-off); inactive = mostly below about 76%. The full list was thinned out, with actives kept by preference.
# Assay: cell-free HIV fusion peptide-binding blockers – biochemical, uHTS, fluorescence dequenching, primary screen (AID 1986)
# Conditions: 30 min, stronger effect = higher value
SMILES,inhibition (at 20 µM),"inhibition (measured here: repeat confirmation average inhibition, at 18.6 µM)"
Cc1ccc(NC2=NCC(=O)N2c2ccc3c(c2)OCCO3)c(C)c1,0.4% (inactive),
Cn1cnnc1SCC(=O)N1CCc2ccccc21,-0.4% (inactive),
COc1ccc(-c2nc(NC(=O)C3CC(=O)N(c4ccc5c(c4)OCCO5)C3)sc2C)cc1 (stereo not given),2.7% (inactive),
CSCC(C)N1CCC(Oc2cccc(C(=O)NCc3ccccn3)c2)CC1 (stereo not given),17% (inactive),
COc1cc(/C=C2/C(=O)ON=C2c2ccccc2)ccc1O,10.6% (inactive),
O=C(C[n+]1cccc2ccccc21)c1ccccc1,11.8% (inactive),
Cc1cc(Cc2ccc(N)c(C)c2)ccc1N,-1.4% (inactive),
COc1cc(OC)cc(C(=O)n2nc(C)cc2C)c1,-0.7% (inactive),
O=c1c(Cl)c2oc3ccccc3nc-2c2ccccc12,50.8% (active),
CN1C(=O)/C(=C/c2cn(CC(=O)NCc3ccco3)c3ccccc23)NC1=S,0.4% (inactive),
COCCNC(=O)/C(C#N)=C/c1ccc(N2CCOCC2)o1,15.1% (inactive),
CCOC(=O)/C(=C\C=C1/Sc2ccccc2N1CC)C(C)=O,150% (inactive),
COCCSc1nnc(NC(=O)c2ccc(NC(=O)C(C)C)cc2)s1,1.5% (inactive),
O=C(N/N=C/c1sc2ccccc2c1O)c1ccccc1,95% (active),
Oc1c(/C=N/c2ccccn2)sc2ccccc12,6.4% (inactive),
O=C(NC1CCCCC1)Oc1cc2oc(=O)sc2cc1Br,-1.5% (inactive),
O=C(Nc1nnc(-c2cccc(F)c2)s1)Nc1ccccc1F,0.6% (inactive),
Fc1ccc(N2CCN(C(c3cccs3)c3nnnn3CCc3ccccc3)CC2)cc1 (stereo not given),-1.4% (inactive),
O=C(NCC1(c2ccccc2)CCCC1)c1cccc(Br)c1,-2.2% (inactive),
Cc1[nH]n(-c2ncc(-c3ccccc3)s2)c(=O)c1C(c1ccc(Cl)cc1)C(C#N)C#N (stereo not given),70.8% (active),

SMILES,inhibition (at 20 µM),"inhibition (measured here: repeat confirmation average inhibition, at 18.6 µM)"
O=S(=O)(O)c1cccc2c(N=Nc3ccc(O)c4ncccc34)cccc12,64.9% (active),
COc1cc2[nH]c(=S)nc(NCCCOC(C)C)c2cc1OC,-2.4% (inactive),
CC(C)Cc1ccc(CN2CCCC(NC(=O)CCN3CCCO3)C2)cc1 (stereo not given),-1.9% (inactive),
O=C1OC(/C=C/c2ccc(Cl)cc2Cl)=NC/1=C\c1cccs1,54.2% (active),
CCOC(=O)NC(=O)CSc1nc(C)cc(C(F)(F)F)c1C#N,4.9% (inactive),
Cc1cc(Sc2nc(N)ncc2[N+](=O)[O-])ncn1,-1.5% (inactive),
O=C1/C(=C/c2cccnc2)Sc2ccccc21,9.2% (inactive),
CC(=O)c1ccc(NC(=O)CCCN2C(=O)/C(=C/C(C)=C/c3ccccc3)SC2=S)cc1,3.3% (inactive),
Cc1cccc(NC(=O)CN2C(=O)N/C(=C/c3ccc(-c4cccc(C(=O)O)c4C)o3)C2=O)c1,28.4% (inactive),
COCCn1c(=NC(=O)CCS(=O)(=O)c2ccccc2)sc2c(OC)ccc(OC)c21,1.4% (inactive),
Cc1ccc(S(=O)(=O)N(CC(=O)Nc2ccccc2C(=O)O)c2cccc(Cl)c2C)cc1,52% (active),
O=C(O)C1Nc2c(C(F)(F)F)ccc(Cl)c2C2C=CCC12 (stereo not given),37.7% (inactive),
CCN1CCN(CC(O)COc2ccc(Cl)cc2)CC1 (stereo not given),-1.2% (inactive),
NC(=O)C1CCN(C(c2ccccc2Cl)c2nnnn2CC2CCCO2)CC1 (stereo not given),1.1% (inactive),
O=C(Nc1ccccc1C(=O)O)c1cccc(C(=O)Nc2ccccc2C(=O)O)c1,34.2% (inactive),
Cc1ccccc1C(=O)Nc1ccc(S(=O)(=O)Nc2onc(C)c2C)cc1,0.8% (inactive),
CCC1=NN2C(=N)/C(=C\c3cccn3-c3c(C)cccc3C)C(=O)N=C2S1,25.7% (inactive),
Cc1ccc(N2C(=O)c3ccc(C(=O)O)cc3C2=O)c(C)c1,-0.3% (inactive),
Cc1ccc(C)c(NC(=O)c2ccccc2NS(=O)(=O)c2cc([N+](=O)[O-])ccc2C)c1,47.1% (inactive),
Cc1ccc(/C=C(\C#N)C(=O)NCC2CCCO2)o1 (stereo not given),0.2% (inactive),

SMILES,inhibition (at 20 µM),"inhibition (measured here: repeat confirmation average inhibition, at 18.6 µM)"
O=C(O)c1cccc(Cn2c(Cl)c(/C=N/NC(=O)c3cc4ccccc4cc3O)sc2=O)c1,61.5% (active),
CCOc1ccc(C(Nc2cccnc2)c2cc(Cl)c3cccnc3c2O)cc1 (stereo not given),17.1% (inactive),
CN(C)/C=C/C(=O)c1ccc(S(=O)(=O)c2ccccc2)cc1,2.7% (inactive),
COc1ccc2c(CC(=O)Nc3ncc(C)s3)coc2c1,1.1% (inactive),
CCN(CC)c1ccc(/C=C2/C(=O)ON=C2C)cc1,100% (active),
Cc1ccc2c(c1)NC(=O)c1cc([N+](=O)[O-])ccc1O2,2.5% (inactive),
Cc1ccc(S(=O)(=O)/N=C2/NC(=O)/C(=C/c3ccccc3)S2)cc1,59.7% (inactive),46.5%
CC(=O)Nc1ccc2c(c1)nc(CCN1CCN(C)CC1)n2C,-1.1% (inactive),
CC(C)CC1=C/C(=C/c2ccc(-c3ccccc3)o2)C(=O)O1,51.7% (active),
CCN(CC)S(=O)(=O)c1ccc(C(=O)Nc2nnc(-c3ccco3)o2)cc1,9.7% (inactive),
O=C(O)c1ccccc1-c1ccc(/C=C2\SC(=O)N(c3ccccc3)C2=O)o1,11% (inactive),
CC(=O)Nc1ccc(S(=O)(=O)N2CCN(S(=O)(=O)N3CCCCC3)CC2)cc1,0.1% (inactive),
O=C(COc1ncnc2ccccc12)Nc1cc([N+](=O)[O-])ccc1Cl,-0.3% (inactive),
Cc1ccc(-c2c(C#N)c(N)n(-c3ccc(C)cc3)c(=O)c2C#N)cc1,3.9% (inactive),
O=C(NCC1CCCO1)c1ccc(CNS(=O)(=O)c2cccc(Cl)c2)cc1 (stereo not given),-0.3% (inactive),
Cc1ccc(OCc2cc(C(=O)N(C)CC3CCOCC3)no2)cc1C,-2% (inactive),
COc1ccc(CNC(=O)Cn2nc(C(F)(F)F)cc2C)cc1,-0.1% (inactive),
CCc1cccc(NC(=O)CN(C)S(=O)(=O)c2cccs2)c1,27.6% (inactive),
O=[N+]([O-])c1nn(-c2ccc3c(c2)OCCO3)n(O)c1=NCc1ccc(F)cc1Cl,51.7% (active),
